Test results taken from the OligoGym collection.

target: DPRX; experiment: pooled miR-30 sensor sort-seq; sequence = guide strand; details: shRNA
Further: reference of the scale not given here.

How did the sensor-assay potency score (higher = more potent) turn out when TCTTAGTGAACATGGTTCGTTT was run?
The sensor-assay potency score (higher = more potent) was -0.457.

TATATATTAGGATCTCGGCAGC was tested. Which sensor-assay potency score (higher = more potent) did it give?
Its sensor-assay potency score (higher = more potent) is -0.886.

For TTCTTAGTGAACATGGTTCGTT, which sensor-assay potency score (higher = more potent) is on record?
Its sensor-assay potency score (higher = more potent) is 0.0305.

For TTTCCTGTGTGAATGCATCTGG, which sensor-assay potency score (higher = more potent) is on record?
The sensor-assay potency score (higher = more potent) was 0.364.

How did the sensor-assay potency score (higher = more potent) turn out when TTGGGGTACAGGATGAGCTGGA was run?
The sensor-assay potency score (higher = more potent) was 0.271.

For TAGTGTGTCTGCATTTCTCAGG, which sensor-assay potency score (higher = more potent) is on record?
The sensor-assay potency score (higher = more potent) was -0.247.

How did the sensor-assay potency score (higher = more potent) turn out when TTTTTGATGAATATGCTTGCAT was run?
The sensor-assay potency score (higher = more potent) was 0.217.

TTGCTTCTTAGTGAACATGGTT was tested. Which sensor-assay potency score (higher = more potent) did it give?
The sensor-assay potency score (higher = more potent) was -0.403.

With TGCTTCTTAGTGAACATGGTTC as the sequence, how does the sensor-assay potency score (higher = more potent) read?
Its sensor-assay potency score (higher = more potent) is -0.891.

How did the sensor-assay potency score (higher = more potent) turn out when TTTTGATGAATATGCTTGCATT was run?
The sensor-assay potency score (higher = more potent) was -1.14.

Which sensor-assay potency score (higher = more potent) does the source give for TTTTGCTCTGTGATTCTTGAAC here?
The sensor-assay potency score (higher = more potent) was -0.966.

target: DQX1; experiment: as above; details: shRNA

With TATAAAGGCTTCATACACCTGG as the sequence, how does the sensor-assay potency score (higher = more potent) read?
The sensor-assay potency score (higher = more potent) was 0.178.

With TTTAGTAGTAACACCAGGGAGC as the sequence, how does the sensor-assay potency score (higher = more potent) read?
Its sensor-assay potency score (higher = more potent) is -0.54.

For TTGCTCGCAATCGTCTTGCCTC, which sensor-assay potency score (higher = more potent) is on record?
Its sensor-assay potency score (higher = more potent) is -0.154.

TTTTAGTAGTAACACCAGGGAG was tested. Which sensor-assay potency score (higher = more potent) did it give?
Its sensor-assay potency score (higher = more potent) is -0.895.

AACACTAGCACATCTCCTGGAA was tested. Which sensor-assay potency score (higher = more potent) did it give?
The sensor-assay potency score (higher = more potent) was 0.212.

With TAGGATTGTAAACACTTCGGAG as the sequence, how does the sensor-assay potency score (higher = more potent) read?
Its sensor-assay potency score (higher = more potent) is -0.968.

For TTGAATCTCAGAAACAATGGAA, which sensor-assay potency score (higher = more potent) is on record?
The sensor-assay potency score (higher = more potent) was 0.304.

How did the sensor-assay potency score (higher = more potent) turn out when TAGTATGACACCCAGATCTGAC was run?
The sensor-assay potency score (higher = more potent) was -0.721.

TGAGTGACCACAACCTTTCGGG was tested. Which sensor-assay potency score (higher = more potent) did it give?
Its sensor-assay potency score (higher = more potent) is 0.181.

Which sensor-assay potency score (higher = more potent) does the source give for TTCTGGAGCAGGCTGGTCCAGG here?
The sensor-assay potency score (higher = more potent) was -1.18.

Which sensor-assay potency score (higher = more potent) does the source give for TTCTGATAGTATGACACCCAGA here?
The sensor-assay potency score (higher = more potent) was -1.09.

With TTCAGCAGCTCATAGTAGCGGG as the sequence, how does the sensor-assay potency score (higher = more potent) read?
The sensor-assay potency score (higher = more potent) was -0.681.
